Compounds with a hit are over-represented: about 21% of the library has one in this group of screens.
Pf growth 48h – Primary qHTS for delayed death inhibitors of the malarial parasite plastid, 48 hour incubation | P. falciparum luciferase growth in erythrocytes, 48 h | Potency, µM (series often up to 28.7 µM), for inactives: at the highest dose activity change, negative = inhibition, actives largely listed as inhibitors | 310,000 tested, 5.9% active | AID 504832, 2011; active = well fitted inhibition curve with a large enough effect; inconclusive = small, poorly fitted or top-dose-only effect, or another doubt; inactive = no such curve, though single readings can be large or run the other way; also: potency is read from the fitted curve at half-maximal effect; % is scaled to controls: 0 for no effect and ±100 for the full control effect
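A one-generation exposure of luciferase-tagged malaria parasites in RPMI 1640/Albumax erythrocyte culture, 37 C and 5% CO2. Inhibition is inferred from decreased luminescence after adding detection reagent.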
Shiga inhibitor – A qHTS for Small Molecule Inhibitors of Shiga Toxin. Vero cells, Shiga toxin protein synthesis inhibition reporter. inhibition, % at 38.7 µM. 290,000 tested, 9.2% active. AID 2315, 2010; in the data active = inhibition mostly above about 28%, no sharp cut-off; inactive = mostly below about 43%; also: 0% is about no effect
Cycloheximide cs – Cycloheximide Counterscreen for Small Molecule Inhibitors of Shiga Toxin. max response, %. cell reporter, cycloheximide protein synthesis inhibition counterscreen. 300,000 tested, 12% active; in the data active = max response mostly above about 13%, no sharp cut-off; inactive = mostly below about 14%; also: read at 38.3 µM for the half of the compounds with a filed dose; 0% is about no effect
NS1 function inh – qHTS Assay for Inhibitors of Influenza NS1 Protein Function. Potency, µM (doses to about 46.1 µM), without a hit: at the top dose activity, positive = more growth. 270,000 tested, 0.4% active. AID 2326, 2010; also: potency is read from the fitted curve at half-maximal effect; actives are rising curves; nearly all actives have a fitted effect of over 50% in size
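Recovery from NS1-induced slow growth read by OD600 in budding yeast switched to galactose assay medium (pH 6.0, -URA) at 1:100 dilution. Compound 23 nl per well; the matching strain lacking NS1 serves as control.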
SARS PLP yeast – qHTS of Yeast-based Assay for SARS-CoV PLP; S. cerevisiae expressing SARS-CoV PLpro, growth rescue; Potency, µM (series often up to 32.9 µM), for the others: at the top dose activity, positive = growth rescue, actives largely listed as activators; 330,000 tested, 0.19% active; AID 485353, 2010; also: potency is read from the fitted curve at half-maximal effect; 0% is about no effect; nearly all actives have a fitted effect of over 55% in size
Pf growth 96h – Primary qHTS for delayed death inhibitors of the malarial parasite plastid, 96 hour incubation | P. falciparum luciferase reporter growth, 96 h | 320,000 tested, 6.9% active | AID 504834, 2011 | Potency, µM (highest dose often 28.7 µM), for inactives: top-dose activity change, negative = inhibition, most hits filed as inhibitors; active = well fitted inhibition curve with a large enough effect; inconclusive = small, poorly fitted or top-dose-only effect, or another doubt; inactive = no such curve, though single readings can be large or run the other way; also: potency is read from the fitted curve at half-maximal effect; % is scaled to controls: 0 for no effect and ±100 for the full control effect
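Two parasite generations (96 h, 37 C, 5% CO2) of compound exposure in infected erythrocytes (0.05% parasitemia, 2% hematocrit). Luciferase-reporter P. falciparum; decreased luminescence indicates inhibited growth, aimed at apicoplast-acting delayed death.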
Active calls of the source: *. Unless noted, calls follow the shape of the full dose curve.

How did O=C(OCC(=O)c1ccc[nH]1)c1ccc2ccccc2n1 do in these assays?
Pf growth 48h: -2%; Shiga inhibitor: 18; Cycloheximide cs: 19*; SARS PLP yeast: -5%; Pf growth 96h: 35%

How did O=C1C2CC=CCC2C(=O)N1Cc1nnc(-c2ccccc2Br)o1 (configuration not stated) do in these assays?
Pf growth 48h: -8%; Shiga inhibitor: 68*; Cycloheximide cs: 26*; NS1 function inh: -7%; SARS PLP yeast: -1%; Pf growth 96h: -19%

What do the screens show for `O=C1c2ccccc2C(=O)N1CCOCCN1C(=O)c2ccccc2C1=O`?
Pf growth 48h: 19%; Shiga inhibitor: 12; Cycloheximide cs: -4; NS1 function inh: -1%; SARS PLP yeast: 5%

How did CCOc1cccc(C(=O)N2CCCCC2c2cccnc2)c1 (configuration not stated) do in these assays?
Pf growth 48h: 9.3µM*; Shiga inhibitor: 6; Cycloheximide cs: 3; NS1 function inh: 3%; SARS PLP yeast: 3%; Pf growth 96h: 53%

What do the screens show for `Cc1cc2c(c(C)nn2-c2ccccc2)c(=O)o1`?
Pf growth 48h: 23%; Shiga inhibitor: -8; Cycloheximide cs: -4; NS1 function inh: -6%; SARS PLP yeast: 1%; Pf growth 96h: 30%

Results for CCCOC(=O)c1c(NC(=O)/C=C/c2cnn(C)c2C)sc(C(=O)OCC)c1C ?
Pf growth 48h: -19%; Shiga inhibitor: -8; Cycloheximide cs: -1; NS1 function inh: 11%; SARS PLP yeast: -23%; Pf growth 96h: inconclusive

How did COc1ccc(S(=O)(=O)N2CCC(Cc3ccccc3)CC2)cc1NC(C)=O do in these assays?
Pf growth 48h: 34%; Shiga inhibitor: -3; Cycloheximide cs: -2; NS1 function inh: 9%; SARS PLP yeast: 0%; Pf growth 96h: 4.7µM*

What do the screens show for `CC1CCCC(C)N1C(=O)COC(=O)c1cc(=O)[nH]c2ccccc12` (configuration not stated)?
SARS PLP yeast: 5%

How did CCOC(=O)C(Cc1ccccc1)NC(=O)CCc1nnc2ccc(N3CCCC3)nn12 (configuration not stated) do in these assays?
Pf growth 48h: 5%; Shiga inhibitor: 10; Cycloheximide cs: -4; NS1 function inh: -7%; SARS PLP yeast: 1%; Pf growth 96h: inconclusive

Results for CC(C)N1CCN(Cc2ccc(OCc3ccccc3)cc2)CC1CCO (configuration not stated) ?
Pf growth 48h: -15%; Shiga inhibitor: -3; Cycloheximide cs: 12; NS1 function inh: -3%; SARS PLP yeast: 0%; Pf growth 96h: inconclusive

Results for CCOc1ccc(CNC(=O)CCS(=O)(=O)Cc2cccc(Cl)c2)cc1OC ?
Pf growth 48h: -15%; Shiga inhibitor: 38; Cycloheximide cs: -3; SARS PLP yeast: -1%; Pf growth 96h: -49%

How did CC(=O)c1ccc(OCCCC(=O)NCCc2ccccc2)cc1 do in these assays?
Pf growth 48h: 3%; Shiga inhibitor: 51; Cycloheximide cs: 31*; NS1 function inh: 9%; SARS PLP yeast: 6%; Pf growth 96h: inconclusive

Results for Cc1ccsc1C(=O)Nc1ccc(C(=O)O)cc1 ?
Shiga inhibitor: 10; Cycloheximide cs: -1; NS1 function inh: -2%; SARS PLP yeast: 3%; Pf growth 96h: 92%

How did CC(=O)C(C(C)=O)c1c(Cl)c(O)c(O)c2c(C(=O)c3ccccc3)coc12 do in these assays?
Shiga inhibitor: 3; Cycloheximide cs: 11; NS1 function inh: -80%; SARS PLP yeast: -7%; Pf growth 96h: 2.6µM*

Results for O=C(Oc1ccccc1N1C(=O)CCC1=O)c1ccco1 ?
Pf growth 48h: -9%; Shiga inhibitor: -9; Cycloheximide cs: 1; NS1 function inh: 5%; SARS PLP yeast: -4%; Pf growth 96h: 9.3µM*

What do the screens show for `Cc1ccc(S(=O)(=O)N2CCN(c3ccc(C(=O)N4CCOCC4)cc3[N+](=O)[O-])CC2)cc1`?
Pf growth 48h: -21%; Shiga inhibitor: 24; Cycloheximide cs: -3; NS1 function inh: -9%; SARS PLP yeast: -3%; Pf growth 96h: 10µM*

Results for CC(=O)Nc1ccc(S(=O)(=O)N[C@@H](C)C(=O)OCC(=O)NC2CCCC2)cc1 ?
Pf growth 48h: inconclusive; SARS PLP yeast: 1%; Pf growth 96h: -27%

Results for O=C(c1ccccc1)N1CCc2ccccc21 ?
Pf growth 48h: 11%; Shiga inhibitor: 20; Cycloheximide cs: 19; NS1 function inh: inconclusive; SARS PLP yeast: -2%

Results for O=c1oc2ccccc2c2c1nnn2CCO ?
Pf growth 48h: 31%; Shiga inhibitor: -4; Cycloheximide cs: 9; NS1 function inh: 0%; SARS PLP yeast: 0%; Pf growth 96h: 12%

What do the screens show for `CCNS(=O)(=O)c1ccc(CCC(=O)NCc2ccc3c(c2)OCO3)cc1`?
Pf growth 48h: -18%; Shiga inhibitor: -4; Cycloheximide cs: 0; NS1 function inh: 3%; SARS PLP yeast: 1%; Pf growth 96h: 0.41µM*

Results for C/C(=N\NC(=O)OC(C)(C)C)c1cccc([N+](=O)[O-])c1 ?
Pf growth 48h: 54%; Shiga inhibitor: 29*; Cycloheximide cs: 11; NS1 function inh: -1%; SARS PLP yeast: 1%; Pf growth 96h: 4%

How did Cc1ccccc1-c1cc(C(=O)NCc2cccc(C(F)(F)F)c2)nn1CC1CC(c2cccc([N+](=O)[O-])c2)=NO1 (configuration not stated) do in these assays?
Pf growth 48h: 3.7µM*; SARS PLP yeast: -6%; Pf growth 96h: 6.6µM*

How did COc1cc(OCC(=O)NC(C)C)cc2c1C(=O)O[C@@H](C)CCCC(=O)CCCCC2 do in these assays?
Pf growth 48h: -7%; Shiga inhibitor: -8; Cycloheximide cs: -2; NS1 function inh: -3%; SARS PLP yeast: 1%; Pf growth 96h: inconclusive

What do the screens show for `COc1ccccc1CC(=O)O/N=C(\N)c1ccccn1`?
Pf growth 48h: 109%; Shiga inhibitor: 92*; Cycloheximide cs: 42*; NS1 function inh: -3%; SARS PLP yeast: -1%; Pf growth 96h: 65%

Results for COc1ccccc1N1CCN(/N=C(\C)c2ccc(O)cc2)CC1 ?
Pf growth 48h: 75%; Shiga inhibitor: 43*; Cycloheximide cs: 28*; NS1 function inh: 14%; SARS PLP yeast: 1%; Pf growth 96h: 171%

How did CCCN(CC(=O)Nc1ccccc1C)C(=O)C1CCN(S(=O)(=O)c2cccc(C(F)(F)F)c2)CC1 do in these assays?
Pf growth 48h: -18%; SARS PLP yeast: 0%; Pf growth 96h: inconclusive

Screens as filed in PubChem.
